The values below come from PubChem BioAssay (EPA / NIEHS).

Some compounds were tested as several samples or in several runs, with calls that do not always agree. Active and inactive are the calls of the source. How the source made its calls: active means hit-call score of the fitted dose curve at least 0.9, where 1 is the maximum; inactive means score below 0.9.

Hypoxia-inducible factor 1-alpha (Homo sapiens), sequence (Q16665 whole entry, looked up): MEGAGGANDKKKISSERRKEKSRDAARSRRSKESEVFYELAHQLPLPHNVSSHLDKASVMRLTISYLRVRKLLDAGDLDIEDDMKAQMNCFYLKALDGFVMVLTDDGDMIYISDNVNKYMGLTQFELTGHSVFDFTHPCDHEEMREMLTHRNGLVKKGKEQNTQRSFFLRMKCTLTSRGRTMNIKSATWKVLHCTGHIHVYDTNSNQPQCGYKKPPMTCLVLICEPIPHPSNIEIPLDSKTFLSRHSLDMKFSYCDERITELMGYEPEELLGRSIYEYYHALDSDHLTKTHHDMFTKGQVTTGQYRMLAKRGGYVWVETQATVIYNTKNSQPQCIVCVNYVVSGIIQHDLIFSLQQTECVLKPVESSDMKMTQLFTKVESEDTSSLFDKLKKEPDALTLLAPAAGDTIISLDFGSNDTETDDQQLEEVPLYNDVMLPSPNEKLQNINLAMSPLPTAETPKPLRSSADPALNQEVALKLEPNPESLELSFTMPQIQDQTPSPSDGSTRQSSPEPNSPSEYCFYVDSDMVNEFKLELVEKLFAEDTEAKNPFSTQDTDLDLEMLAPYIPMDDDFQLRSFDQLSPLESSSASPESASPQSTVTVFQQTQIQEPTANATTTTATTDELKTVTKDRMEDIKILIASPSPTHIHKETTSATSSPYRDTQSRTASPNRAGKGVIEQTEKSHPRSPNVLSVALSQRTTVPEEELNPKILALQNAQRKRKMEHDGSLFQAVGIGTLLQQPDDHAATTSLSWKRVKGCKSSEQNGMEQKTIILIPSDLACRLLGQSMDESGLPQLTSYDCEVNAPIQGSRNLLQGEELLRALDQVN

The test addresses Hypoxia-inducible factor 1-alpha (Homo sapiens) (UniProt Q16665). As to the kind of experiment: ATG_HIF1a_CIS: Attagene CIS-FACTORIAL HepG2 Assay for human Hypoxia Inducible Factor 1 (HIF1A) (AID 2282951). The note with it: HepG2 Attagene cis-factorial HIF1a reporter transcription; actives raise or lower the signal. As to the method: ATG_CIS is a cell-based, multiplexed-readout assay that uses HepG2, a human liver cell line, with measurements taken at 24 hours after chemical dosing in a 24-well plate.ATG_HIF1a_CIS is one of 52 assay component(s) measured or calculated from the ATG_CIS assay. It is designed to make measurements of mRNA induction, a form of inducible reporter, as detected with fluorescence intensity signals by Reverse transcription polymerase chain reaction (RT-PCR) and Capillary electrophoresis technology.Data from the assay component ATG_HIF1a_CIS was analyzed into 1 assay endpoint. This assay endpoint, ATG_HIF1a_CIS, was analyzed with bidirectional fitting relative to DMSO as the negative control and baseline of activity. Using a type of inducible reporter, measures of mRNA for gain or loss-of-signal activity can be used to understand the reporter gene at the transcription factor-level as they relate to the gene HIF1A. Furthermore, this assay endpoint can be referred to as a primary readout, because this assay has produced multiple assay endpoints where this one serves a reporter gene function. To generalize the intended target to other relatable targets, this assay endpoint is annotated to the dna binding intended target family, where the subfamily is basic helix-loop-helix protein.
Human liver HepG2 cells are transiently transfected with multiple reporter transcription units (MRTUs) in 6-well plates using FuGene 6 reagent (Roche; 3 ml FuGene/1 mg DNA). The MRTU constructs are regulated by a cis-regulating element (promoter). […] A major difference between the CIS and TRANS system is that in CIS activities of endogenous TFs are measured, whereas the TRANS assay evaluates changes in activities of exogenous, chimeric NR-Gal4 proteins. […] At the end of 24 hour incubation, total RNA was isolated using TriZol reagent (Invitrogen). The isolated RNA is then reverse-transcribed using oligo(dT) primer and Mo-MLV reverse transcriptase (Invitrogen) with DNAse I (Ambion) treatment for 30 min. The one-tenth of the produced cDNA was amplified by PCR using Taq DNA polymerase (Invitrogen) and two reporter sequence-specific primers. The PCR products were fluorescently labeled by primer extension with 6-arboxyfluorescein (6-FAM) 5'-labeled reporter sequence-specific primer (2 min at 95 C, 20 s at 68 C and 10 min at 72 C) and these products were digested with 5U of HpaI (New England Biolabs) for 2h at 37 C. The fragments were purified using Qiaquick PCR columns (Qiagen), analyzed on an ABI 3130xL genetic analyzer (Applied Biosystems) with peak positions identified by using a set of X-rhodamine (ROX)-labeled MapMarker1000 molecular weight standards (BioVentures). The raw capillary electrophoresis data was processed using Attagraph software (Attagene).
Turning to `OCC(F)(F)C(F)(F)C(F)(F)F`, the compound was called inactive. Still for that read-out and setting: the result for `CCCCOCCOCCOC(=O)CCCCC(=O)OCCOCCOCCCC` reads “inactive”. The same measure, in the same setting: then `OCC(F)(F)C(F)(F)C(F)(F)C(F)F`, with “inactive”. Still for that read-out and setting: the result for `FC(F)(F)C(F)(F)C(F)(F)N(C(F)(F)C(F)(F)C(F)(F)F)C(F)(F)C(F)(F)C(F)(F)F` reads “inactive”; that for `C=C(C)C(=O)OCC(F)(F)C(F)(F)C(F)(F)F`, “inactive”; that for `O=C(O)C(F)(F)C(F)(F)F`, “inactive”. Take `O=C(O)C(F)(F)C(F)(F)C(F)(F)C(F)(F)F`: the result was inactive. In the case of `CC(C)OC(=O)c1ccccc1C(=O)OC(C)C`, the outcome was inactive. `c1ccc(-c2ccccc2-c2ccccc2)cc1`: the result was inactive. As for `OCCCC(F)(F)C(F)(F)C(F)(F)C(F)(F)C(F)(F)C(F)(F)C(F)(F)F`, the call was inactive and the AC50 was 197 µM (active). Consider `FC(F)(Br)C(F)(F)C(F)(F)C(F)(F)C(F)(F)C(F)(F)Br`, for which the compound was called inactive. The same measure, in the same setting: then `CCO[Si](CCC(F)(F)C(F)(F)C(F)(F)C(F)(F)C(F)(F)C(F)(F)F)(OCC)OCC`, with “inactive”; and `NC(=O)C(F)(F)C(F)(F)C(F)(F)C(F)(F)F`, with “inactive”. On to `O=C(O)C(F)(F)C(F)(F)C(F)(F)C(F)(F)C(F)(F)C(F)(F)C(F)(F)C(F)(F)Cl`, for which the AC50 is 50 µM (active). For `FC(F)(F)C(F)(F)C(F)(F)C(F)(F)C(F)(F)C(F)(F)C(F)(F)C(F)(F)F`, the call was inactive.

Regarding `O=C(C=Cc1ccccc1)OCC=Cc1ccccc1`, the result was inactive. Regarding `C=C(C)C(=O)OCCC(F)(F)C(F)(F)C(F)(F)C(F)(F)C(F)(C(F)(F)F)C(F)(F)F`, the compound was classed as inactive. As for `c1ccc(B(c2ccccc2)c2ccccc2)cc1`, the AC50 is 58.4 µM (active). `O=S(=O)(OCCOC(F)(F)F)C(F)(F)F`: the outcome was inactive. Regarding `CS(C)(=O)=O`, the outcome was inactive. Still for that read-out and setting: then `Cc1cccc(N(C)C)c1`, with “inactive”; and `FC(F)(F)C(F)(F)C(F)(F)C(F)(F)C(F)(F)C(F)(F)CCS`, with “inactive”; and `CCCCCCC(C)OC(=O)CCCCC(=O)OC(C)CCCCCC` (stereo not given), with “inactive”. The same measure, in the same setting: the result for `C=CC/C=C/C/C=C/C/C=C/C` reads “inactive”. Same read-out and setting: the result for `CNC(=S)NC` reads “inactive”; that for `Cc1cc(C)cc(O)c1`, “inactive”. On to `O=S(=O)(OCC(F)F)C(F)(F)F`, for which the compound was classed as inactive. On the same count and under the same terms, the result for `Cc1ccc(S(=O)(=O)OCC(F)(F)C(F)(F)C(F)(F)C(F)(F)C(F)(F)C(F)F)cc1` reads “inactive”.

As for `CO[Si](OC)(c1ccccc1)c1ccccc1`, the result was inactive.

`O=C(O)C(F)(OC(F)(F)C(F)(OC(F)(F)C(F)(F)C(F)(F)F)C(F)(F)F)C(F)(F)F` (stereo not given): the result was inactive. In the case of `O=C(CC(=O)C(F)(F)C(F)(F)F)C(F)(F)F`, the compound was called inactive. As to `FC(F)(F)C(F)(F)C(F)(F)C(F)(F)C(F)(F)C(F)(F)C(F)(F)Br`, the result was inactive. On the same count and under the same terms, the result for `CCN(Cc1cccc(S(=O)(=O)O)c1)c1ccc(C(=C2C=CC(=[N+](CC)Cc3cccc(S(=O)(=O)O)c3)C=C2)c2ccc(O)cc2S(=O)(=O)[O-])cc1` reads “inactive”. Turning to `CC(C)(C)C(=O)CC(=O)C(F)(F)C(F)(F)C(F)(F)F`, the result was inactive. On the same count and under the same terms, then `CCCCCCCCC(F)(F)C(F)(F)C(F)(F)C(F)(F)C(F)(F)C(F)(F)F`, with “inactive”; and `O=C(O)C(F)(F)C(F)(F)C(F)(F)C(F)(F)C(F)(F)C(F)(F)C(F)(F)C(F)(F)C(F)(F)C(F)(F)C(F)(F)C(F)(F)F`, with “inactive”. The same measure, in the same setting: then `FC(F)(F)C(F)(F)CNCC(F)(F)C(F)(F)F`, with “inactive”. Regarding `C1COCCN1`, the compound was classed as inactive.

`CCCCCC=O`: the outcome was inactive.

What is called AC50 is the concentration giving half of the maximal activity seen.
